From PubChem
A selection: hits, their analogues and other compounds. The true share with any hit is near 15%.
HCMV inh = human cytomegalovirus inhibition; HFF cells, HCMV-luciferase reporter, 72 h; stronger effect = lower value; activity change, negative = inhibition, % at 57.5 µM; 4.5% of 410,000 active; AID 1259415; in the data active = activity change below about -60%; inconclusive = no clear call, values can overlap the other calls; inactive = above about -39%
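Steps: HFFs plated, 16 h 37C; compounds added; HCMV-luciferase added to MOI 1 PFU/cell; 72 h 37C; OneGlo reagent, 5 min room temperature; luminescence read, normalized to controls.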
Sm TGR inh = inhibitors of Schistosoma mansoni thioredoxin glutathione reductase; Q962Y6; purified TGR, DTNB reduction, TNB absorbance 405 nm; Potency, µM (top dose mostly 114 µM), hits mostly inhibitors; 3% of 360,000 active; also: nearly all actives have a fitted effect of over 60% in size
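First, TGR (20 nM dispensed) and NADPH were mixed with compound. Second, a 15 min room-temperature incubation followed. Third, further NADPH and then DTNB were added to start the reaction. Finally, TNB absorbance was monitored kinetically.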
Pf growth 48h = P. falciparum growth inhibition at 48 hours (one generation); P. falciparum luciferase growth in erythrocytes, 48 h; Potency, µM (top dose mostly 28.7 µM), hits mostly inhibitors; 5.9% of 310,000 active
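Read-out is firefly luciferase luminescence from an integrated reporter in P. falciparum, so falling signal marks reduced parasite growth. Infected erythrocytes were at 2% hematocrit and 0.1% parasitemia (final) in Albumax-supplemented RPMI 1640.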
Pf growth 96h = P. falciparum growth inhibition at 96 hour, primary screen for plastid delayed-death inhibitors; P. falciparum luciferase reporter growth, 96 h; Potency, µM (titrated, usually from 28.7 µM), actives largely listed as inhibitors; 6.9% of 320,000 active; AID 504834
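Plates of compound plus infected erythrocytes (2% hematocrit, 0.05% parasitemia final) incubate 96 hours, 37 C, 5% CO2. Detection reagent added; reduced luminescence from the parasites' luciferase reporter flags inhibition.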
HCV inhibitor = inhibitors of hepatitis C virus infection | Huh7.5.1 HCVcc-Cre infection, luciferase reporter, 44 h | 3.4% of 340,000 active | Potency, µM (highest dose often 41.8 µM), usual class: inhibitors | AID 651820
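Compounds are dispensed onto cells plated 4 h earlier at 1,000 per well, with HCVcc-Cre virus (about 0.5 moi) added next. Following 44 h of culture, luminescent signal is measured for 15 sec after 15 min with substrate at room temperature.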
SARS PLP yeast = SARS-CoV PLP inhibition in yeast. Potency, µM (titrated, usually from 32.9 µM), most hits filed as activators. S. cerevisiae expressing SARS-CoV PLpro, growth rescue. 0.19% of 330,000 active; calls by dose curve; also: nearly all actives have a fitted effect of over 55% in size
A number is an active result; – = inactive; ? = inconclusive; · = no result shown; [ ] = remark or other dose. Unless noted, calls follow the shape of the dose curve; as a rule, active = well fitted curve in the direction sought with a large enough effect; inconclusive = small, poorly fitted or top-dose-only effect, or another doubt; inactive = no such curve, though single readings can be large; an effect the other way counts as inactive or inconclusive.

SMILES | HCMV inh | Sm TGR inh | Pf growth 48h | Pf growth 96h | HCV inhibitor | SARS PLP yeast
Cc1cccc(-c2nn3c(=O)cc(CN4CCN(C(=O)/C=C/c5ccccc5)CC4)nc3s2)c1 | – | – | · | · | · | ·
Cc1ccc(Cn2ncc3c(N4CCN(c5ccccc5C)CC4)ncnc32)cc1 | – | – | 13µM | ? | ? | –
COc1ccc(-c2nc3c(-c4ccc(Cl)cc4)cnn3cc2C)cc1F | -76 | – | ? | ? | – | –
Cc1cc(S(=O)(=O)N2CCCC2)ccc1OCC(=O)NCc1ccccn1 | – | – | – | – | – | –
COc1ccc(CCNC(=O)C(=O)NCC(c2ccco2)S(=O)(=O)c2ccccc2)cc1OC (stereo not given) | – | 13µM | · | · | · | ·
O=c1[nH]c(C2CCN(S(=O)(=O)Cc3ccccc3)CC2)nc2c1nnn2Cc1ccccc1 | – | – | 9.28µM | – | – | –
Cc1nnc(SCC(=O)NC(C)(C)C)n1NCc1c(F)cccc1Cl | ? | – | – | 2.3µM | – | –
COC(=O)[C@@]1(Cc2ccc(OC)cc2)[C@H]2c3cc(C(=O)N4CCCC4)n(Cc4cc(C)n(C)n4)c3C[C@H]2CN1C(=O)c1ccccc1 | – | · | · | · | · | ·
c1ccc(Oc2c3ccccc3nc3ccccc23)cc1 | · | 5µM | 7.4µM | ? | – | –
CC(=O)NC(=S)Nc1sc2c(c1C(N)=O)CCC(C)C2 (stereo not given) | – | – | – | – | – | –
C=CCN1C(c2ccccc2)=CS/C1=C(\C#N)c1nnc2n1CCCCC2 | – | – | ? | – | – | –
CN(C)CCNC(=O)c1ccc2nc([C@@H]3O[C@H](CO)[C@H](O)[C@H](O)[C@H]3O)[nH]c2c1 | – | · | · | · | · | ·
CC1=C(C(=O)Nc2ccccc2)C(c2cccnc2)n2nc(-c3cccnc3)nc2N1 (stereo not given) | – | – | – | – | – | –
COC(=O)[C@@]12C[C@@H](CC(=O)NCCC(C)C)C(=O)N(Cc3cccc4ccccc34)C1=CCC(C)(C)C2 | – | · | · | · | · | ·
CCOC(=O)N1CCN(C(=O)c2c[nH]c3ccc(S(=O)(=O)N(C)c4ccc(OCC)cc4)cc3c2=O)CC1 | – | – | – | 13µM | – | –
CC[C@H](C)/C=C(C)/C=C/C1=CC2=C(Cl)C(=O)[C@@](C)(OC(C)=O)C(=O)C2=CO1 | · | · | · | · | – | ·
CC(C)[C@H](NC(=O)c1cc2cc(Cl)ccc2n1C)C(=O)N1CCC(C(=O)O)CC1 | – | – | – | – | – | –
Cc1ccc(C2C(C(=O)c3cc4ccccc4o3)=C(O)C(=O)N2CCN2CCOCC2)cc1 (stereo not given) | – | 32µM | – | ? | – | –
COc1ccc(C(=O)Nc2sc(C)c(-c3ccccc3)c2C#N)cc1OC | – | – | – | · | ? | –
Cc1ccc(NC(=O)C2CCCN(S(=O)(=O)c3cnc[nH]3)C2)cc1F (stereo not given) | – | – | – | ? | ? | –
CCOc1ccc(Cl)cc1C1=CC(=O)C[C@H](c2ccc(OC)cc2)C1 | – | – | ? | ? | 8.9µM | –
COc1ccc(C2NC(=S)NC(C)=C2C(=O)N2CCOCC2)cc1 (stereo not given) | – | – | – | – | – | –
CCN(C(=O)COC(=O)c1ccc2c(=O)n3c(nc2c1)CCC3)C1CCS(=O)(=O)C1 (stereo not given) | ? | – | – | – | – | –
CCCN1C(=O)c2ccccc2CC1(C)C(=O)NC1CCCCC1 (stereo not given) | – | ? | · | · | · | ·
CCCN1C(=O)/C(=C/C=C2\N(CC)c3ccccc3C2(C)C)SC1=S | – | – | ? | 4.1µM | ? | –
SMILES | HCMV inh | Sm TGR inh | Pf growth 48h | Pf growth 96h | HCV inhibitor | SARS PLP yeast
CCOC(=O)c1sc(=S)n(C)c1NC(=O)c1ccccc1 | – | – | – | – | – | –
Cc1ccc(N2C(=O)N3[C@H]4c5ccccc5OC[C@@H]4[C@@H](c4ccccc4)[C@@]3(C)C2=O)cc1 | · | – | ? | 8.28µM | ? | –
CC(C)c1ccc(C(=O)N2CCCC(c3cc(C(=O)Nc4ccc5c(c4)OCO5)no3)C2)cc1 (stereo not given) | – | · | · | · | · | ·
CCN1/C(=C/c2ccc3cc(C)ccc3[n+]2CC)Sc2cc(C)c(C)cc21 | -100 | – | 2.1µM | – | 1.1µM | –
O=C(/C(=C(\[O-])c1ccccc1)[n+]1ccc2ccccc2c1)c1ccccc1 | – | – | ? | 13µM | – | –
CN1CCN(C(=O)c2cc3cc(Cl)ccc3[nH]2)CC1 | – | – | – | 10.4µM | – | –
COc1cc(/C=C/C(=O)c2ccc(O)cc2)ccc1OCC#N | -98.2 | – | 13.1µM | ? | ? | –
C[C@H](CO)N1C[C@H](C)[C@@H](CN(C)S(=O)(=O)c2ccc(F)cc2)OCc2cn(nn2)CCCC1=O | – | · | · | · | · | ·
CC(=O)Nc1ccc(S(=O)(=O)N(Cc2cccnc2)Cc2cc3ccc(C)cc3[nH]c2=O)cc1 | – | – | ? | ? | ? | –
COc1ccc(C(=O)N/C(=C/c2cccs2)C(=O)N2CCN(C)CC2)cc1 | – | · | · | · | · | ·
CCc1nnc(NC(=O)C2CC(=O)N(CCc3ccccc3)C2)s1 (stereo not given) | – | – | – | ? | – | –
Clc1ccc2c(c1)-c1ccccc1C1=NCCN12 | -96 | · | · | · | · | ·
COc1ccc(C2CC(=O)N3CN(C4CCCCC4)CSC3=C2C#N)c(OC)c1 (stereo not given) | – | 3.2µM | · | · | · | ·
O=S1(=O)CC(N2CCN(CCO)CC2)CN1Cc1cn(Cc2cccc(C(F)(F)F)c2)nn1 (stereo not given) | – | · | · | · | · | ·
Cc1cc(NC(=O)CSc2nnc(-c3cccnc3)n2C)no1 | – | – | – | – | – | –
COc1ccc(-c2nc(NC(=O)c3[nH]c(C)c(C(C)=O)c3C)sc2C)cc1 | – | – | – | ? | 1µM | –
CCCC(=O)Nc1nnc([C@H]2C[C@H](O)[C@@H](CO)O2)s1 | -96.2 | · | · | · | · | ·
C=CCn1c(SCc2c(C)noc2C)nc2ccccc2c1=O | – | – | · | 13µM | – | –
CN(CC(=O)Nc1cccc(F)c1)CC(=O)Nc1cccc(S(=O)(=O)N2CCCCC2)c1 | – | – | 12µM | ? | ? | –
O=C(COC(=O)c1cc(S(=O)(=O)N2CCCCC2)ccc1N1CCOCC1)c1ccc(F)cc1 | – | – | ? | – | ? | –
Cc1ccc(S(=O)(=O)NCCc2cn3nc(C)c(C)nc3n2)cc1C | – | – | – | – | ? | –
Cc1cc(OCC(=O)c2ccc(F)cc2)ccc1N1C(=O)CCC1=O | – | – | – | 9.28µM | – | –
Cc1ccccc1N(C)C(=O)C1CCCN(c2ncnc3c2nc2n3CCCCC2)C1 (stereo not given) | – | – | ? | – | ? | –
COc1ccc(N2CCN(C(=O)C(C)n3c(=O)cc(C(F)(F)F)c4c(C)nn(C)c43)CC2)cc1 (stereo not given) | – | – | · | · | · | ·
O=C1c2ccccc2NC(c2ccccc2O)N1O (stereo not given) | – | – | · | ? | – | –
CC1=CC(=C(C#N)C#N)c2ccccc2N1C | – | – | 12µM | – | – | –
CCN(CC)c1ccc(/C=N/n2c(C)cc(C)cc2=O)cc1 | – | – | 7.4µM | – | – | –
CCOC(=O)c1c(C)[nH]c(C(=O)CN2C(=O)NC(C)(c3ccc4ccccc4c3)C2=O)c1C (stereo not given) | – | – | ? | 5.2µM | · | –
